Measurements as given in PubChem BioAssay (NCATS).
Records with an inconclusive call do not appear. A call without a number means that no potency is given here. Calls of active or inactive are those of the source. Unless noted, calls follow the shape of the dose curve; as a rule, active = well fitted curve in the direction sought with a large enough effect; inconclusive = small, poorly fitted or top-dose-only effect, or another doubt; inactive = no such curve, though single readings can be large; an effect the other way counts as inactive or inconclusive.

Tests used:
[1] = biological target: Endonuclease 4 (Escherichia coli (strain K12)) (UniProt P0A6C1); test: Counterscreen for APE1 Inhibitors: qHTS Validation Assay for Inhibitors of Endonuclease IV (AID 1708)
Outline: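 Conditions: 2 nM enzyme, 50 nM TAMRA/BHQ-2 substrate, pH 7.5 Tris buffer with 2 mM MgCl2, RT. Compound preincubation 15 min; readout three fluorescence reads 60 s apart, third-minus-first.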

[2] = qHTS for differential inhibitors of proliferation of Plasmodium falciparum line 7G8 (AID 1815);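 also: parasite growth measured after three days of incubation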; also: potency is read from the fitted curve at half-maximal effect
[3] = qHTS for differential inhibitors of proliferation of Plasmodium falciparum line GB4 (AID 1816); conditions: Potency: Plasmodium falciparum GB4 proliferation inhibition;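 also: parasite growth measured after 72 h incubation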; also: potency is read from the fitted curve at half-maximal effect
[4] = qHTS for differential inhibitors of proliferation of Plasmodium falciparum line 3D7 (AID 1876); also: potency is read from the fitted curve at half-maximal effect
[5] = qHTS for differential inhibitors of proliferation of Plasmodium falciparum line D10 (AID 1877);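 also: parasites grown with compound for 72 h before DNA staining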; also: potency is read from the fitted curve at half-maximal effect
[6] = qHTS for differential inhibitors of proliferation of Plasmodium falciparum line Dd2 (AID 1882); conditions: Potency: Plasmodium falciparum Dd2 proliferation inhibition; also: nearly all actives have a fitted effect of over 65% in size; also: potency is read from the fitted curve at half-maximal effect
Outline: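 SYBR Green DNA fluorescence (ex 485, em 535 nm) after overnight lysis quantifies parasite growth; compound exposure lasted 72 h at 37 C on infected red cells at 2.5% hematocrit, 0.3% parasitemia (final). Artemisinin 0.29 uM and vehicle wells define normalization.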

[7] = qHTS for differential inhibitors of proliferation of Plasmodium falciparum line W2 (AID 1883); conditions: Potency: Plasmodium falciparum W2 proliferation inhibition;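 also: parasites grown with compound for 72 h before lysis and staining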; also: potency is read from the fitted curve at half-maximal effect
[8] = qHTS for differential inhibitors of proliferation of Plasmodium falciparum line HB3 (AID 1886); conditions: Potency: Plasmodium falciparum HB3 proliferation inhibition;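 also: parasites grown with compound for 72 h before SYBR Green readout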; also: potency is read from the fitted curve at half-maximal effect
[9] = biological target: DNA repair nuclease/redox regulator APEX1 (Homo sapiens) (UniProt P27695); test: qHTS Validation Assay for Inhibitors of the Human Apurinic/apyrimidinic Endonuclease 1 (APE1) (AID 1705;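 also: TAMRA fluorescence gain over two minutes as APE1 cuts a quenched THF abasic duplex; series mostly up to about 57 µM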)
Outline: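 qHTS, 1536-well. APE1 + cpd 15 min RT → 50 nM TAMRA/BHQ-2 THF-abasic dsDNA substrate → kinetic fluorescence, 3 reads/60 s; delta(read3−read1) = reaction progress. No-enzyme buffer = negative control.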

[10] = Counterscreen for APE1 Inhibitors: Fluorescent Dye Displacement Validation Assay (AID 1707)
Outline: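 Endpoint fluorescence read at 480 nm excitation / 540 nm emission; DNA-binding compounds lower signal by displacing 250 nM Thiazole Orange from 50 nM dsDNA containing a tetrahydrofuran abasic site, Tris-HCl pH7.5 buffer with NaCl and MgCl2.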

[11] = biological target: Alpha-galactosidase A (Homo sapiens) (UniProt P06280); test: Counterscreen for Glucocerebrosidase Inhibitors: qHTS Assay for Human alpha-Galactosidase at pH 4.5 (AID 992)
Outline: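 Fluorogenic 4-MU alpha-D-galactoside (80 uM) hydrolysis, 2 nM enzyme, pH 4.5 citrate buffer + 0.005% Tween-20; 20 min RT; NaOH/glycine pH 10 stop; Ex365/Em440. Compounds titrated 0.7 nM–77 uM; Hill-equation AC50.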

[12] = biological target: alpha-glucosidase (Oryza sativa, rice) (UniProt Q653V4); test: Counterscreen for Glucocerebrosidase Inhibitors: qHTS Assay for Rice alpha-Glucosidase at pH 5.0 (AID 997)
Outline: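 Endpoint fluorogenic assay at pH 5.0: compounds (0.7 nM to 77 uM) titrated against 4 nM rice enzyme and 400 uM 4-MU-alpha-glucoside for 20 min at room temperature; NaOH/glycine stop, read ex 365/em 440 nm, Hill-fitted AC50.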

[13] = Cell Viability - LYMP2-022 (AID 987); also: nearly all actives have a fitted effect of over 55% in size; also: potency is read from the fitted curve at half-maximal effect
Outline: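 Cells were seeded at 2500 per well, rested 5 hr at 37 C, and treated with titrated compounds for 24 hr at 37 C. Cellular ATP was then quantified by luciferase luminescence, and AC50 values were derived from Hill-modelled concentration-response curves.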

[14] = Cell Viability - LYMP2-024 (AID 988); also: nearly all actives have a fitted effect of over 60% in size; also: potency is read from the fitted curve at half-maximal effect
Outline: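 qHTS cytotoxicity, human lymphoblastoid line, complete medium; 24 h cpd treatment, 37 C; CellTiter-Glo ATP luminescence readout; tetraoctylammonium bromide positive control; AC50 via Hill fit.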

[15] = Cell Viability - LYMP1-002 - Assay at 40 hr (AID 994); also: nearly all actives have a fitted effect of over 60% in size; also: potency is read from the fitted curve at half-maximal effect
Outline: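 Cells are plated at 2500 per well and rested 5 hr at 37 C. Compounds are added and incubated 40 hr at 37 C. CellTiter-Glo reagent is added for 30 min at room temperature before luminescence is read.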

[16] = Cell Viability - LYMP2-026 (AID 989);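 also: cells exposed to compound for 24 h at 37 °C; nearly all actives have a fitted effect of over 50% in size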
Outline: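 Cells are seeded at 2500 per well and held 5 hr at 37 C. Compounds are added in concentration series for 24 hr, then CellTiter-Glo reagent is applied and luminescence read.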

[17] = Cell Viability - LYMP1-002 - Assay at 24 hr (AID 993)
Outline: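 Acute toxicity is measured as concentration-dependent loss of cellular ATP in a human lymphoblastoid line (Coriell LYMP1-002) after 24 h treatment in complete medium. ATP is quantified by luciferase luminescence and AC50 derived by Hill modelling.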

[18] = qHTS Assay for Modulators of Human Peripheral Myelin Protein 22 (PMP22) Expression/Activity (AID 1967; active = well fitted curve in the direction sought with a large enough effect in the signal ratio; the % refers to the signal ratio)
Outline: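 Luminescence ratio of Pmp22 promoter-driven green luciferase to EF-alpha-driven red luciferase, in engineered mouse MSC80 Schwann cells, served as read-out. Compounds were incubated 24h; untreated cells defined 0% Activity; curves were classified by r2, magnitude and activity.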

Chain of DNA repair nuclease/redox regulator APEX1 (Homo sapiens) (P27695 whole entry, looked up): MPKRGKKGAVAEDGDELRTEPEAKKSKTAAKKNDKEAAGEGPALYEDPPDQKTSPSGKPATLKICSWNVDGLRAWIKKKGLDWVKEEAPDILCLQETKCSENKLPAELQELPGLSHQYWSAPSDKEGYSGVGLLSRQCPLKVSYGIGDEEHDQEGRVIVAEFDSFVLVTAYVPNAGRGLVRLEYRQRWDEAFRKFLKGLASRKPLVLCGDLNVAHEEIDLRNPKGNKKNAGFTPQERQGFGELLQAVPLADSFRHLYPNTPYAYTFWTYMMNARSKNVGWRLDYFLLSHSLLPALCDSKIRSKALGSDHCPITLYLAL
Chain of Alpha-galactosidase A (Homo sapiens) (P06280 whole entry, looked up): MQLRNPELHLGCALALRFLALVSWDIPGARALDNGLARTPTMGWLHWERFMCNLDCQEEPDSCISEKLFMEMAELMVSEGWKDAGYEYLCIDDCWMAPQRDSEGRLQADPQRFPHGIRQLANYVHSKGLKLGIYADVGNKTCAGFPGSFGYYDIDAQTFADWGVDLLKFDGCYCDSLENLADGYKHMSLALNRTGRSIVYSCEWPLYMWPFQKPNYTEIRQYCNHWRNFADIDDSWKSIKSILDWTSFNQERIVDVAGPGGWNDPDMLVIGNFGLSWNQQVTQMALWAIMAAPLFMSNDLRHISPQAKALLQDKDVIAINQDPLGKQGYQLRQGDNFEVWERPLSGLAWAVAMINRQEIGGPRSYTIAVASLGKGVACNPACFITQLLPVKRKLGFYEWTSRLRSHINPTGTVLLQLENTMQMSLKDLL

Row | Structure (SMILES) | Potency [1] | Potency [2] | Potency [3] | Potency [4] | Potency [5] | Potency [6] | Potency [7] | Potency [8] | Potency [9] | outcome [10] | outcome [11] | outcome [12] | Potency [13] | Potency [14] | Potency [15] | outcome [16] | outcome [17] | outcome [18]
2 | CCOC(=O)C1=C(C)NC(C)=C(C(=O)OC)C1c1cccc(Cl)c1Cl (configuration not stated) |  | 12.6 µM (active) | 12.6 µM (active) | 8.91 µM (active) | 15.8 µM (active) |  | 8.91 µM (active) | 12.6 µM (active) | inactive | inactive |  |  |  |  |  |  |  | 
3 | CCc1cccc(N(C)C(N)=Nc2cccc3ccccc23)c1 | inactive | 3.16 µM (active) | 10 µM (active) | 12.6 µM (active) | 14.1 µM (active) |  | 0.631 µM (active) | 11.2 µM (active) |  | inactive | inactive | inactive |  |  |  |  |  | 
4 | O=C(O)CN(CCOCCOCCN(CC(=O)O)CC(=O)O)CC(=O)O |  | inactive | inactive | inactive | inactive | inactive | inactive | inactive |  | inactive | inactive | inactive |  |  |  |  |  | 
5 | Nc1ncn([C@@H]2O[C@H](CO)[C@@H](O)[C@H]2O)c(=O)n1 | inactive | inactive | inactive | inactive | inactive | inactive | inactive | inactive |  | inactive | inactive | inactive | 15.8 µM (active) | 15.8 µM (active) | 15.8 µM (active) |  |  | 
6 | CCCC(C(=O)OCCN(CC)CC)(c1ccccc1)c1ccccc1 | inactive | 1.78 µM (active) | 3.16 µM (active) | 2.24 µM (active) | 3.16 µM (active) | 7.08 µM (active) | 1.78 µM (active) | 2.51 µM (active) |  | inactive | inactive | inactive |  |  |  |  |  | 
7 | CCCCOCCOCCOCc1cc2c(cc1CCC)OCO2 |  |  |  |  |  |  |  |  |  |  |  |  | inactive | inactive | inactive | inactive | inactive | 
8 | CN(C)CC[C@@H](c1ccc(Br)cc1)c1ccccn1 | inactive |  |  |  | inactive |  | 1 µM (active) | inactive | inactive | inactive |  |  |  |  |  |  |  | 
9 | CC(=O)OCC1=C(C(=O)O)N2C(=O)[C@@H](NC(=O)Cc3cccs3)[C@H]2SC1 | inactive |  | inactive | inactive | inactive | inactive | inactive | inactive | inactive | inactive |  |  |  |  |  |  |  | inactive
